Each structure is given as a SMILES string. Compounds without any hit were thinned out: in the full panel of roughly 83,000, 20% have a hit.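 Step 1: grow cells in 96-well plates. Step 2: add test compound at a single concentration. Step 3: incubate 48 h. Step 4: record percent growth.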 A number with no mark means an inactive call. The source made the active and inactive calls. How the source made its calls: active means growth percent below 10; inactive means the rest.

In this assay the test system is A549/ATCC NSCLC. Put plainly: NCI-60 one-dose screen, 48 h (100 = growth as untreated, 0 = no growth, -100 = all killed). The settings on record: 10 µM.
Take `COC(=O)CC1CC1C1Cc2c(nc(N(C)S(C)(=O)=O)nc2C(C)C)-c2ccc(F)cc21` (configuration not stated): the growth is 92.3%.
For `CN1CCN(c2ccc(Nc3nc(N4CCN(S(=O)(=O)c5ccc(Cl)cc5)CC4)c4sccc4n3)cc2)CC1` the value was 22%; for `Cc1ccc(-c2ccc(SCC(=O)Nc3ccc(Cl)c(C(F)(F)F)c3)nn2)cc1`, 40.4%; for `Oc1ccc(/C=C2\CCCc3cc4ccc(O)cc4[o+]c32)c(O)c1`, 83%.
For `O=C(Nc1ccc(F)c(Cl)c1)c1cc(-c2ccc(F)cc2F)ccc1O` the value was 9.32% (active).
Turning to `CCN1CCN(c2ccc(NC(=O)Nc3ccc4c(c3F)CCN4c3ccnc(C(=O)NC)c3)cc2C(F)(F)F)CC1`, the growth was -81.4% (active).
Regarding `O=C(CS(=O)(=O)c1oc(-c2ccc(Cl)cc2)nc1S(=O)(=O)c1ccccc1)N1CCCC1`, the growth is 79.1%.
For `C=C(C)[C@@H]1CC[C@]2(C)[C@H](CC=C3[C@@H]4CC(C)(C)CC[C@]4(C(=O)N4CCOCC4)CC[C@]32C)[C@@]1(C)CCCN` the value was -84.1% (active); for `COc1ccccc1C(=O)NNC(=O)CSc1nc2c(c(=O)[nH]1)CCCC2`, 106%.
In the case of `Cc1ccc(/C(N)=N/c2sc(-c3ccccc3)nc2-c2ccccc2)cc1` it was 80.4%.
For `O=C(COc1ccc(NC(=O)Nc2ccc(Cl)cc2)cc1)N=Nc1c(O)[nH]c2ccc([N+](=O)[O-])cc12` the value was 105%; for `COc1cc(/C=C/C(=O)c2cc(OC)c(OC)c(OC)c2)ccc1Oc1nc(Nc2ccc(F)cc2)nc(N(C)C)n1`, -48.3% (active).

Values taken from PubChem BioAssay (NCI).
